Reference: PubChem BioAssay (NCI)
About 79,000 compounds went through this panel and 15% of them were active in at least one assay; those are over-represented in the sample as a whole. Active and inactive are the calls of the source. Cut-off read from the data, not from the text of the source: active = growth inhibition above about 70%; inactive = the rest.

Key:
[1] = NCI Yeast Anticancer Drug Screen. Data for the rad50 strain (AID 155);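 note: 0% = growth of vehicle-only cultures of the same strain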; settings: S. cerevisiae rad50 strain growth inhibition; at 50.0 µM; active compounds read high
Outline: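 Growth of the mutant yeast was measured after compound exposure and referenced to vehicle-treated cultures.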

[2] = NCI Yeast Anticancer Drug Screen. Data for the mec2-1 strain (AID 157); settings: S. cerevisiae mec2-1 strain, at 50.0 µM, active compounds read high
Outline: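 Vehicle-treated cultures served as reference for growth inhibition of compound-exposed mec2-1 yeast.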

[3] = NCI Yeast Anticancer Drug Screen. Data for the sgs1 mgt1 strain (AID 161);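 note: 0% = growth of cultures given vehicle only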; settings: S. cerevisiae sgs1 mgt1 strain, at 50.0 µM, active compounds read high
Outline: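 Mutant yeast exposed to compound; growth scored against vehicle-only wells.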

[4] = NCI Yeast Anticancer Drug Screen. Data for the cln2 rad14 strain (AID 165);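 note: 0% = growth equal to vehicle treated cultures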; settings: S. cerevisiae cln2 rad14 strain, at 50.0 µM, active compounds read high
Outline: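 Each compound was tested on cln2 rad14 yeast. Inhibition of growth was calculated against vehicle-exposed controls.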

[5] = NCI Yeast Anticancer Drug Screen. Data for the bub3 strain (AID 167); settings: S. cerevisiae bub3 mutant strain, at 50.0 µM, active compounds read high
Outline: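 Whole-cell yeast assay. The mutant strain was incubated with compounds, and growth inhibition was determined by comparison with vehicle-treated cells.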

[6] = NCI Yeast Anticancer Drug Screen. Data for the mlh1 rad18 strain (AID 175); settings: S. cerevisiae mlh1 rad18 strain growth inhibition; at 50.0 µM; active compounds read high
Outline: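 Vehicle-treated cultures served as the reference for growth inhibition in a yeast strain carrying DNA damage repair alterations exposed to each compound.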

Measured: growth inhibition

COc1ccc(N2N=NN(C(C)C)/C2=C(/Cl)c2nnnn2-c2ccc(OC)cc2)cc1
inactive: [1] 25.8% | [2] 42.9% | [3] 33.8% | [4] 19.1% | [5] 24.9% | [6] 39.3%

Cc1nc(N)nc(N)c1N1CCN(c2ccc(C(=O)NC(C(=O)O)C(=O)O)cc2)CC1
inactive: [1] -4.8% | [2] -15.6% | [3] -25.8% | [4] 4.55% | [5] -38.2% | [6] -37.8%

CCOC(=O)c1c(-c2ccc([N+](=O)[O-])cc2)c(C#N)n(-c2ccccc2)c1C
inactive: [1] -1.25% | [2] 36% | [3] 28.4% | [4] -7.95% | [5] 45.1% | [6] 6.1%

CC(C)NC(=O)OCc1c(COC(=O)NC(C)C)c2cccn2c2c1cnn2-c1ccccc1
inactive: [1] -0.9% | [2] 0.6% | [3] -11.2% | [4] -3.7% | [5] 0.15% | [6] 18.3%

CC1=CC(=O)C2=C(C)CCC3C(C)C(=O)OC3C12 (stereo not drawn)
inactive: [1] -4.2% | [2] -9.85% | [3] -6.75% | [4] 10.8% | [5] -3.55% | [6] -60.7%

CC(=O)Oc1ccccc1C#CC(=O)O
inactive: [1] 17.3% | [2] 25.6% | [3] 34% | [4] -1.2% | [5] -0.7% | [6] 15.4%

COc1ccc(Cl)cc1/C=C\C=N\OCC(=O)O
inactive: [1] 5.2% | [2] 1.85% | [3] 1.05% | [4] -43.6% | [5] -5.85% | [6] 7.25%

Cn1c2ccccc2c2nnc(N/N=C/c3cccs3)nc21
inactive: [1] -15.6% | [2] -9.2% | [3] -9.6% | [4] -32.2% | [5] -10.6% | [6] 10.7%

CC1=Nc2cc(C)c(C)cc2NC(=O)C1
inactive: [1] -16.8% | [2] -43.9% | [3] -6.1% | [4] 20.4% | [5] -21.9% | [6] -1.7%

O=C1CCCC1CN1CCCCC1 (stereo not drawn)
inactive: [1] 3.25% | [2] -31.8% | [3] -13.7% | [4] 8.5% | [5] 22.1% | [6] -7.25%

C=CC1=C(C)C2=NC1=CC1=NC(=CC3=C(C)C4=C(O)C(C(=O)OC)C(=C5NC(=C2)C(C)C5CCC(=O)OC)C4=N3)C(CC)=C1C (stereo not drawn)
inactive: [1] 10.1% | [2] 11.3% | [3] -48.8% | [4] 7.95% | [5] 4.95% | [6] -12.5%

O=[N+]([O-])c1cc(S(=O)(=O)O)cc(S(=O)(=O)O)c1O
inactive: [1] 12.6% | [2] 2.6% | [3] 13.2% | [4] 19.6% | [5] 16.5% | [6] 18.1%

C=Nc1ccc([N+](=O)[O-])cc1
inactive: [1] 6.9% | [2] 10.2% | [3] -1.3% | [4] 14.6% | [5] -4.75% | [6] 26.3%

Cc1ccc(N=Cc2ccccc2O)cc1.[Co]
inactive: [1] -18.9% | [2] 14.9% | [3] -2.75% | [4] 14.2% | [5] 1.45% | [6] -11.1%

COC1(OC)C[C@H](C)[C@@]23O[C@]24c2cc(O)c5c(c2N[C@H]3C#C/C=C\C#C[C@]14O)C(=O)c1ccccc1C5=O
active: [1] 87.7% | [2] 87.2% | [3] 88.8% | [4] 88% | [5] 89.3% | [6] 90.8%

CC(=O)C1=CCC(C(C)C)C1 (stereo not drawn)
inactive: [1] 4.2% | [2] -0.9% | [3] -1.2% | [4] -1.3% | [5] 17.1% | [6] 2%

NC(=S)N/N=C1/C(=O)N(c2ccccc2)C(=O)C1C(=O)Nc1ccccc1 (stereo not drawn)
inactive: [1] 46.2% | [2] 16.8% | [3] 38% | [4] 0.9% | [5] -0.25% | [6] 39.1%

CCC1(C)NN=C2C(=CC=C3NNC(C)(CC)N32)n2cccc21 (stereo not drawn)
inactive: [1] 36.9% | [2] 8.8% | [3] -19.1% | [4] 3.5% | [5] -2.65% | [6] 26.4%

C[P+](C)(C)c1ccccc1
inactive: [1] -16.6% | [2] 4% | [3] 4.95% | [4] -22.2% | [5] 3.15% | [6] -3.7%

CCCCCCCCCCCC(=O)OCC
inactive: [1] 26.8% | [2] 22.4% | [3] 8.45% | [4] 25.2% | [5] 9.15% | [6] 8.7%

CCCCON1C[C@H](OC(C)=O)C(OC(C)=O)[C@H](OC(C)=O)C1 (stereo partly drawn)
inactive: [1] -44.8% | [2] -15.9% | [3] -39.1% | [4] -10.4% | [5] 16.9% | [6] -24.6%

CC(=O)Nc1c(Cl)c(Cl)c2c(c1Cl)Cc1cc([N+](=O)[O-])ccc1-2
inactive: [1] 9.2% | [2] -12.8% | [3] 7.6% | [4] -9.1% | [5] 3.15% | [6] 2.1%

CC1(C)CC(C2CC(C)(C)CC(C)(C)[C@H]2O)[C@@H](O)C(C)(C)C1 (stereo partly drawn)
inactive: [1] -17.3% | [2] -2.3% | [3] -2.1% | [4] -13.2% | [5] -25.8% | [6] -19.9%

C/C=C/C1OCC(C)([N+](=O)[O-])CO1 (stereo not drawn)
inactive: [1] 23.5% | [2] 10.1% | [3] 19.4% | [4] 12.5% | [5] -1.35% | [6] 31.1%

COC(=O)NCc1nc2cc3c[nH][nH]c3cc2n1
inactive: [1] -8.15% | [2] 0.05% | [3] 14.9% | [4] -16% | [5] 11.6% | [6] 11.2%

COc1ccc(N=C2[Se]C(=NC(=O)c3ccccc3)N(c3ccc(OC)cc3)C2=Nc2ccc(OC)cc2)cc1
inactive: [1] 13.1% | [2] -25.5% | [3] -22.2% | [4] -36% | [5] 1.3% | [6] -7.95%

O/N=C1\CC2CC1C1CC3(CC3)C21 (stereo not drawn)
inactive: [1] -6.85% | [2] -9.6% | [3] -0.15% | [4] -0.9% | [5] -22.2% | [6] 20.6%

CCCCCCOC(=O)c1ccccc1Cl
inactive: [1] 5.75% | [2] 9.35% | [3] -3.05% | [4] -16.9% | [5] 26.4% | [6] 34.2%

O=C(O)CN=CC(O)C(O)C(O)C(O)CO (stereo not drawn)
inactive: [1] -9.8% | [2] -3.8% | [3] 3.9% | [4] 4.4% | [5] 9.15% | [6] -2.45%

COc1ccc(Nc2nc3c(N)cc(C(F)(F)F)cc3nc2-c2ccccc2)cc1
inactive: [1] 10.7% | [2] 2.65% | [3] -1.7% | [4] 25.9% | [5] 6.1% | [6] 1.4%

O=C1/C(=C\C=C\c2ccccc2)CCC/C1=C/C=C/c1ccccc1
inactive: [1] 15.3% | [2] 5.05% | [3] 5.7% | [4] 20.8% | [5] 34% | [6] 3.1%

CC(C)C1NC(C(=O)O)C(C)(C)S1 (stereo not drawn)
inactive: [1] 1.75% | [2] 6.6% | [3] -1.6% | [4] 4.05% | [5] 0.35% | [6] -16.1%

CCC(C)C(C)O (stereo not drawn)
inactive: [1] -7.05% | [2] -53% | [3] 2.9% | [4] 14.5% | [5] -12.8% | [6] 0.1%

CCC(c1ccccc1)c1cc(C(C)(C)C)cc(C(C)(C)C)c1O (stereo not drawn)
inactive: [1] 31.9% | [2] -36% | [3] -15.4% | [4] -2.25% | [5] 25.4% | [6] 0.95%

COc1ccc(N2C(=O)C(=O)N(C)C2=O)c2ccccc12
inactive: [1] -15.1% | [2] -26.7% | [3] -2% | [4] 6.1% | [5] 2.85% | [6] -7.95%

CC/C(=N/NC(=O)NN)c1ccc(Cl)cc1
inactive: [1] -2.2% | [2] 14.3% | [3] -1.2% | [4] -1.8% | [5] 22.6% | [6] 17.6%

CC1(C)OCCS1
inactive: [1] -4.2% | [2] 18.1% | [3] 6.7% | [4] 18.6% | [5] 20.6% | [6] 13.9%

Cc1cccc(C)c1NC(=O)Nc1ccc(C(=O)O)cc1
inactive: [1] -8.6% | [2] 31.7% | [3] 2.5% | [4] -15.8% | [5] 22.6% | [6] 11.4%
